The panel holds about 83,000 compounds, 20% with a hit somewhere; the sample as a whole holds those more often.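 Results are percent growth after 48 hours of single-concentration exposure. 100 means growth as in untreated cells, lower positive values show inhibition; negative values down to -100 show cell death.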 A number with no mark means an inactive call. Calls of active or inactive are those of the source. How the source made its calls: active means growth percent below 10; inactive means the rest.
These compounds were tested on HOP-62 NSCLC (assay: NCI-60 one-dose screen, 48 h (100 = growth as untreated, 0 = no growth, -100 = all killed)). Conditions: 10 µM.

| Structure (SMILES) | growth |
| --- | --- |
| COc1ccc(/C=C/C(=O)c2ccc(NC(=O)CN3C(=O)NC(C)(c4ccccc4)C3=O)cc2)cc1 (configuration not stated) | 95.1% |
| CC1(c2ccccc2)NC(=O)N(CC(=O)Nc2ccc(C(=O)/C=C/c3ccc(Br)cc3)cc2)C1=O (configuration not stated) | 61.9% |
| C=C[C@@]12CN3CC[C@]1(O)[C@@](C(=O)OC)(CO2)c1[nH]c2ccccc2c1C3 | 99.5% |
| O=C(CSc1nnc(-c2c[nH]c3ccccc23)n1-c1ccccc1)Nc1ccc(C(=O)/C=C/c2ccccc2Cl)cc1 | 91.9% |
| O=C(NO)c1ccc(-c2nc3ccc4[nH]ncc4c3c3c2CCCC3)cc1 | 0.238% (active) |
| CS(=O)(=O)Nc1ccc(-c2ccc3c(c2)ncn3-c2ccc(NC(=O)Nc3ccc(Br)cc3)cc2)cc1 | -3.22% (active) |
| COc1cc(-c2nc3cc(Cl)c(Cl)cc3[nH]2)ccc1OCc1nnc(-c2ccc(Br)cc2)o1 | -28.1% (active) |
| COc1cccc(C(N)=Nc2ccc(OCCCCCCn3cncn3)cc2)c1 | 20.7% |
| COc1cc2c3c(n(CCCn4ccnc4)c(=O)c2cc1OC)-c1nc2c(cc1C3=O)OCO2 | 22.7% |
| Cc1ccc(/C=C/C(=O)c2ccc(NC(=O)CSc3nnc(-c4c[nH]c5ccccc45)n3-c3ccccc3)cc2)cc1 | 95.8% |
| O=C(CSc1nnc(-c2ccc3nc(-c4ccccc4)[nH]c3c2)o1)Nc1ccc(Br)cc1 | 92.2% |
| O=C(CNc1nc(-c2ccccc2)cs1)Nc1ccccc1 | -62.9% (active) |
| O=C(/C=C/Nc1ccc(F)cc1F)c1ccc2c(c1)Nc1ccccc1S2 | 78.5% |
| COc1cc(Cn2c(C(F)(F)F)cc3c(Cl)ncnc32)ccn1 | 32.1% |
| COc1ccc(-c2cc(C(=O)N=Nc3c(O)[nH]c4ccc(F)cc34)c3ccccc3n2)cc1 | 110% |
| O=C(Nc1ccccc1)Nc1nc2ccccc2s1 | 77.2% |
| O=C(CSc1nnc(-c2ccc3nc(-c4ccccc4)[nH]c3c2)o1)Nc1ccc(Cl)cc1 | 62.9% |

| Structure (SMILES) | growth |
| --- | --- |
| CCOc1ccc(Nc2nc3ccccc3nc2Nc2ccc(OCC)cc2)cc1 | 64.9% |
| CNC(=O)c1cc(-c2ccc(NC(=O)Nc3ccc(C)cc3)cc2)nc2cccnc12 | 90.6% |
| NC(=Nc1ccc(OCCCCCCCCn2ccnn2)cc1)c1ccccc1 | 18.2% |
| Cc1ccc(C(=O)Nc2ccc(-n3c(C)nc4c(cnn4-c4ccccc4)c3=O)cc2)cc1 | 78.8% |
| C[C@H]1[C@H](C)CC[C@]2(COC(=O)CCC(=O)NCC#CCN3CCNCC3)CC[C@]3(C)C(=CC[C@@H]4[C@@]5(C)CCCNC(C)(C)[C@@H]5CC[C@]43C)[C@H]12 | 60.8% |
| O=c1[nH]c2ccc(Cl)cc2cc1CSc1ccc(Nc2nccc(-c3ccc(Cl)cc3)n2)cc1 | 93.8% |
| COc1ccc(-c2cc(C(=O)N=Nc3c(O)[nH]c4ccccc34)c3ccccc3n2)cc1 | -42.7% (active) |
| COc1ccc(-c2nc(S(=O)(=O)c3ccc(C)cc3)c(S(=O)(=O)CC(=O)N(C)Cc3ccccc3)o2)cc1 | 82.1% |
| COc1ccc(C(C)=C(c2ccc(OCCCN(C)C)cc2)c2ccc(OCCCN(C)C)cc2)cc1 | -92.2% (active) |
| COc1cc2c3c(n(CCCNCCO)c(=O)c2cc1OC)-c1nc2c(cc1C3=O)OCO2 | 0.0851% (active) |
| c1ccc(C(=C(c2ccc(OCCN3CCCCC3)cc2)c2ccc(OCCN3CCCCC3)cc2)C2CCCC2)cc1 | -10.9% (active) |
| O=C(CSc1nnc(-c2c[nH]c3ccccc23)n1-c1ccccc1)Nc1ccc(C(=O)/C=C/c2ccc(Cl)cc2)cc1 | 85.8% |
| COc1cnc2c(c1)C(=O)c1c-2n(CCCNC(C)C)c(=O)c2cc(OC)c(OC)cc12 | 16.7% |
| COc1ccc(NC(=O)CSc2nnc(-c3ccc4nc(-c5ccc(Cl)cc5)[nH]c4c3)o2)cc1 | 74.6% |
| CN(CCO)c1oc(-c2ccccc2)nc1[P+](c1ccccc1)(c1ccccc1)c1ccccc1 | 13.2% |
| CN1CCc2c(sc3ncnc(N/N=C/c4ccc5ccccc5c4)c23)C1 | 82% |

Each compound was assayed on NCI-H460 lung in the same assay as above. Conditions: 10 µM.

| Structure (SMILES) | growth |
| --- | --- |
| Cc1ccc(C(C)C)cc1NC(=O)c1ccccc1O | 30.8% |
| CC1(c2ccccc2)NC(=O)N(CC(=O)Nc2ccc(C(=O)/C=C/c3ccc(Br)cc3)cc2)C1=O (configuration not stated) | 59.5% |
| C=C[C@@]12CN3CC[C@]1(O)[C@@](C(=O)OC)(CO2)c1[nH]c2ccccc2c1C3 | 87.2% |
| COc1ccc(/C=C/C(=O)c2ccc(S(=O)(=O)NCCNc3nc(Nc4ccc(F)cc4)nc(N(C)C)n3)cc2)cc1 | 15.1% |
| O=c1oc2ccccc2cc1-c1csc(N=Nc2c(O)[nH]c3ccc(Br)cc23)n1 | 106% |
| O=C(CSc1nnc(-c2c[nH]c3ccccc23)n1-c1ccccc1)Nc1ccc(C(=O)/C=C/c2ccccc2Cl)cc1 | 89% |
| O=C(NO)c1ccc(-c2nc3ccc4[nH]ncc4c3c3c2CCCC3)cc1 | -43.4% (active) |
| CS(=O)(=O)Nc1ccc(-c2ccc3c(c2)ncn3-c2ccc(NC(=O)Nc3ccc(Br)cc3)cc2)cc1 | 2.98% (active) |
| O=C(CS(=O)(=O)c1oc(-c2ccc(Cl)cc2)nc1S(=O)(=O)c1ccc(Cl)cc1)N1CCOCC1 | 107% |
| COc1cccc(C(N)=Nc2ccc(OCCCCCCn3cncn3)cc2)c1 | 28.1% |
| COc1cc2c3c(n(CCCn4ccnc4)c(=O)c2cc1OC)-c1nc2c(cc1C3=O)OCO2 | 8.7% (active) |
| Cc1ccc(/C=C/C(=O)c2ccc(NC(=O)CSc3nnc(-c4c[nH]c5ccccc45)n3-c3ccccc3)cc2)cc1 | 84.6% |
| O=C(CSc1nnc(-c2ccc3nc(-c4ccccc4)[nH]c3c2)o1)Nc1ccc(Br)cc1 | 6.71% (active) |
| O=C(CNc1nc(-c2ccccc2)cs1)Nc1ccccc1 | -11.4% (active) |
| O=C(/C=C/Nc1ccc(F)cc1F)c1ccc2c(c1)Nc1ccccc1S2 | 55.4% |
| COc1cc(Cn2c(C(F)(F)F)cc3c(Cl)ncnc32)ccn1 | 2.75% (active) |
| COc1ccc(-c2cc(C(=O)N=Nc3c(O)[nH]c4ccc(F)cc34)c3ccccc3n2)cc1 | 44.2% |

| Structure (SMILES) | growth |
| --- | --- |
| O=C(Nc1ccccc1)Nc1nc2ccccc2s1 | 95.3% |
| O=C(CSc1nnc(-c2ccc3nc(-c4ccccc4)[nH]c3c2)o1)Nc1ccc(Cl)cc1 | 48.8% |
| CCOc1ccc(Nc2nc3ccccc3nc2Nc2ccc(OCC)cc2)cc1 | 17.2% |
| CNC(=O)c1cc(-c2ccc(NC(=O)Nc3ccc(C)cc3)cc2)nc2cccnc12 | 105% |
| Cc1ccc(C(=O)Nc2ccc(-n3c(C)nc4c(cnn4-c4ccccc4)c3=O)cc2)cc1 | 75.4% |
| COc1ccc(-c2cc(-c3cc(C(=O)c4ccccc4)n4ccc(C)cc34)nc(N)c2C#N)cc1 | 44.5% |
| O=c1[nH]c2ccc(Cl)cc2cc1CSc1ccc(Nc2nccc(-c3ccc(Cl)cc3)n2)cc1 | -27.6% (active) |
| COc1ccc(-c2cc(C(=O)N=Nc3c(O)[nH]c4ccccc34)c3ccccc3n2)cc1 | -70.4% (active) |
| COc1ccc(-c2nc(S(=O)(=O)c3ccc(C)cc3)c(S(=O)(=O)CC(=O)N(C)Cc3ccccc3)o2)cc1 | 82.6% |
| COc1ccc(C(C)=C(c2ccc(OCCCN(C)C)cc2)c2ccc(OCCCN(C)C)cc2)cc1 | -44.2% (active) |
| COc1cc2c3c(n(CCCNCCO)c(=O)c2cc1OC)-c1nc2c(cc1C3=O)OCO2 | -43.9% (active) |
| c1ccc(C(=C(c2ccc(OCCN3CCCCC3)cc2)c2ccc(OCCN3CCCCC3)cc2)C2CCCC2)cc1 | -55.4% (active) |
| O=C(CSc1nnc(-c2c[nH]c3ccccc23)n1-c1ccccc1)Nc1ccc(C(=O)/C=C/c2ccc(Cl)cc2)cc1 | 88.2% |
| COc1cnc2c(c1)C(=O)c1c-2n(CCCNC(C)C)c(=O)c2cc(OC)c(OC)cc12 | 16% |
| COc1ccc(NC(=O)CSc2nnc(-c3ccc4nc(-c5ccc(Cl)cc5)[nH]c4c3)o2)cc1 | 10.7% |
| CN(CCO)c1oc(-c2ccccc2)nc1[P+](c1ccccc1)(c1ccccc1)c1ccccc1 | 6.61% (active) |
| CN1CCc2c(sc3ncnc(N/N=C/c4ccc5ccccc5c4)c23)C1 | 0.259% (active) |

Source: PubChem BioAssay (NCI)
